The campaign covered roughly 2,400 compounds. About 360 (15%) were called active. A selection follows. Entries with a potency or affinity are not part of this list. Values without a mark were called inactive.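 How the source made its calls: active means viability falls under 70% at one or more tested concentrations, taken as toxicity; inactive means viability stays over 70% at every dose.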
Test: viability loss in HeLa cells – cytotoxicity control for MgcRacGAP inhibitor project, dose response (AID 624300);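 further: 100% = median of untreated control wells on the same plate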
Conditions: CellTiter-Glo luminescence, 24 h; series mostly up to 100 µM; viability: at the top concentration

Row | SMILES | viability
1 | CCCN1C(=O)S/C(=C/c2ccc(N3CCOCC3)o2)C1=O | 85%
2 | O=C(O)CCCN1C(=O)/C(=C\c2ccco2)SC1=S | 94%
3 | CCn1c(=S)[nH]c2c(=O)n(C)c(=O)n(C)c21 | 90.8%
4 | COc1cc(/C=N/NC(=O)CCN2CCN(C(c3ccccc3)c3ccccc3)CC2)ccc1O | 106%
5 | COc1ccc2cc(OCC(=O)NNC(=O)Nc3ccc(C(C)=O)cc3)ccc2c1 | 106%
6 | COc1cc(/C=N/NC(=O)C(=O)Nc2ccccn2)ccc1O | 105%
7 | O=[N+]([O-])c1cc(Br)c(O)c(C=Nc2ccc(N3CCOCC3)cc2)c1 | 95.3%
8 | CN(C)c1ccc(NS(=O)(=O)c2cc(Cl)ccc2Cl)cc1 | 104%
9 | CCOC(=O)N1CCC(N2CCN(S(=O)(=O)c3ccc4ccccc4c3)CC2)CC1 | 97.3%
10 | Nc1ccc2c(c1)Cc1cc(N)c(Br)cc1-2 | 99.7%
11 | COc1cc(-c2cc(C(=O)O)c3c(OC)c(OC)c(OC)cc3n2)ccc1O | 104%
12 | COc1cc(-c2cc(-c3ccc(F)cc3)nc(N)c2C#N)ccc1O | 105%
13 | O=C1CC(c2ccccc2)CC(O)=C1C=Nc1ccc(O)cc1 (stereo not given) | 105%
14 | S=c1[nH]nc2sc3ccccc3n12 | 90.2%
15 | Oc1ccc(N2CCN(c3ccnc4cc(Cl)ccc34)CC2)cc1 | 82.4%
16 | O=C(O)c1c2c(nc3ccccc13)/C(=C/c1ccc(O)cc1)CCC2 | 89.2%
17 | COc1cc(/C=N/NC(=O)CNC(=O)c2ccc3c(c2)OCCO3)ccc1O | 112%
18 | COc1cc(/C=N/NC(=O)CCc2ccccc2)ccc1O | 97.8%
19 | COc1ccc(NS(=O)(=O)c2cccc(C(=O)NN=Cc3ccc(O)c(OC)c3)c2)cc1 | 98.1%
20 | COc1cc(/C=N/NC(=O)CN(Cc2ccco2)S(=O)(=O)c2ccccc2)ccc1O | 88.9%
21 | COc1cc(/C=N/NC(=O)CCn2nnc3ccccc32)ccc1O | 105%
22 | COc1cc(/C=N/NC(=O)c2ccccc2)ccc1O | 82.1%
23 | COc1cc(/C=N/NC(=O)c2cccc([N+](=O)[O-])c2)ccc1O | 96.9%
24 | COc1cc(/C=N/NC(=S)Nc2cccc(C(=O)O)c2)ccc1O | 102%
25 | COc1cc(CN2CCC(C(=O)N3CCN(c4ccccc4F)CC3)CC2)ccc1O | 96.1%

Row | SMILES | viability
26 | COc1cc(/C=C/C(=O)OCC(=O)Nc2c(C)n(C)n(-c3ccccc3)c2=O)ccc1O | 100%
27 | Oc1ccc(Cl)cc1N=Cc1sc2ccccc2c1Cl | 96.4%
28 | COCc1cc(C)nc(OCC(=O)N/N=C/c2ccc(O)cc2)c1C#N | 93.9%
29 | O=C(Cc1cccs1)N/N=C\c1ccc(O)cc1 | 101%
30 | COCCNC(=O)COc1ccc(Nc2ccccc2)cc1 | 97.8%
31 | COc1ccc(N2CCN(c3ncccc3C#N)CC2)cc1 | 101%
32 | COc1cc(/C=C/C(=O)OCC(=O)NNC(=O)c2cc(Cl)ccc2OC)ccc1O | 98.7%
33 | C=CCN1C(=O)CSC1=Nc1ccc(O)cc1 | 114%
34 | COc1ccc(N2CCN(CC(=O)N3c4ccccc4CC3C)CC2)cc1 (stereo not given) | 94.6%
35 | Cc1[nH]c2ccccc2c1N=Nc1c(C)n(C)n(-c2ccccc2)c1=O | 91.2%
36 | COc1ccc(NC(=O)c2ccc(NC(=O)CN3CCN(c4ccc(O)cc4)CC3)cc2)cc1 | 97.1%
37 | COc1ccc(NC2CCCN(C(=O)CCc3ccccc3F)C2)cc1 (stereo not given) | 102%
38 | COC(=O)CCNCCSc1nnc(-c2ccco2)n1Cc1ccccc1 | 100%
39 | CCOC(=O)c1sc(/N=C/c2ccc(O)cc2O)cc1C | 99%
40 | COc1cc(/C=N/NC(=O)c2nc(-c3ccccc3)n(-c3ccccc3)n2)ccc1O | 99.1%
41 | COc1cc(/C=N/NC(=O)c2ccc(=O)[nH]n2)ccc1O | 110%
42 | COc1ccc(-c2ncc3ccccn23)cc1OC | 91.5%
43 | COc1cccc(-c2ncc3ccccn23)c1 | 80.1%
44 | CS(=O)(=O)C1=NSC2=NC(=O)/C(=C\c3ccc(OC(=O)c4ccco4)c(Br)c3)C(=N)N21 | 103%
45 | CC(=O)Nc1ccc(S(=O)(=O)Nc2nc3ccccc3nc2Nc2ccc(C(=O)O)c(O)c2)cc1 | 104%
46 | C[C@@H]1O[C@@H](OC[C@H]2O[C@@H](Oc3cc(O)c4c(=O)cc(-c5ccc(O)c(O)c5)oc4c3)[C@H](O)[C@@H](O)[C@@H]2O)[C@H](O)[C@H](O)[C@H]1O | 103%
47 | C=CC[n+]1c(/C=C/c2ccc(OC(C)=O)c(OC)c2)ccc2ccccc21 | 101%
48 | CC/C(=C\c1ccc(N(C)C)cc1)c1ccncc1 | 92.7%
49 | CN(C)c1ccc(/C=N/O)cc1 | 94.3%
50 | Nc1cc(Cc2ccccc2)ccc1O | 95.1%

Row | SMILES | viability
51 | N#Cc1ccc(OCC(=O)Nc2ccc(N3CCCC3)cc2)cc1 | 94.7%
52 | O=C(Nc1ccc(N2CCCCC2)cc1)c1ccccc1 | 84.1%
53 | COc1cc(N=Nc2ccc(C(=O)N(C)C)cc2)c(C)cc1N | 88.4%
54 | N#CC1(Nc2ccc3c4c(cccc24)CC3)CCCCC1 | 104%
55 | Cc1cnc(NC(=O)C(C)N2CCN(C)CC2)s1 (stereo not given) | 100%
56 | O=C(Nc1ccccc1Cl)Oc1ccc(-c2ccccc2)cc1 | 88.8%
57 | Cc1cc(NC(=O)CN2CCC(C)CC2)no1 | 101%
58 | COc1ccccc1NS(=O)(=O)c1ccc(C)c(C(=O)N2CCN(c3ccc(O)cc3)CC2)c1 | 104%
59 | Cc1ccc(C2C=NN(c3ccccc3)C2=O)cc1 (stereo not given) | 93.7%
60 | C=CCn1c(=O)/c(=C/c2ccc(O)cc2)s/c1=C(/C#N)c1nnc2n1CCCCC2 | 96%
61 | COc1ccc(NC2CCCN(C(=O)CCc3scnc3C)C2)cc1 (stereo not given) | 99.4%
62 | COc1cc(N)c2ncccc2c1OC | 97.3%
63 | COc1cc(N)c2ncccc2c1SC | 92.9%
64 | COc1ccccc1N1CCN(/N=C/c2ccc(O)cc2O)CC1 | 102%
65 | COc1ccc(CN2CCN(Cc3ccc(Br)cc3)CC2)c(OC)c1OC | 85%
66 | COc1ccc(CNCc2cccc(OC)c2OC)cc1Br | 96%
67 | COc1ccc(Br)cc1CN(C)CC(=O)NCCc1ccccc1 | 93.4%
68 | COc1ccc(Br)cc1CNc1ccc(O)cc1 | 104%
69 | Oc1ccc(/C=N/NC(=S)NCc2ccco2)cc1 | 93.7%
70 | CCN(CC)c1ccc(/C=N/N2CCOCC2)cc1 | 100%
71 | CCNc1nc(NCC)nc(N/N=C/c2ccc(O)c(O)c2)n1 | 95.7%
72 | COc1ccc(NC(=O)NS(=O)(=O)c2ccc(C)cc2)cc1OC | 86.5%
73 | CCc1nnc(N/N=C/c2cc(Br)c(O)cc2O)n1N | 92.8%
74 | COc1cc(/C=C/C(=O)OCC(=O)NCc2ccc(F)cc2)ccc1O | 109%
75 | CCN(CC)c1ccc(Nc2nc(-c3cccnc3)cs2)cc1 | 101%

Row | SMILES | viability
76 | CCN(CC)c1ccc(NC(=O)c2ccc(Br)o2)cc1 | 93%
77 | COc1ccc(N2CCC(CNC(=O)Nc3ccc(C)c(C)c3)C2)cc1 (stereo not given) | 96.6%
78 | COc1cc(C(=O)N/N=C/c2ccc(OC)c(CN3CCN(c4ccc(F)cc4)CC3)c2)ccc1O | 101%
79 | CC1=CC(c2ccccc2)NC(=S)N1 (stereo not given) | 98.5%
80 | COc1ccc(NC(=O)C(C)N2CCN(C)CC2)cc1 (stereo not given) | 102%
81 | COc1cc2c(cc1N)-c1ccc(N)cc1C2 | 83.6%
82 | COc1ccc(NC2CCCN(C(=O)c3csc(C(C)C)n3)C2)cc1 (stereo not given) | 106%
83 | CCOc1cc(/C=N/NC(=O)c2ccc(=O)n(C)c2)ccc1O | 103%
84 | O=C(CNC(=O)c1ccncc1)N/N=C/c1ccc(O)cc1O | 88%
85 | Cc1nonc1C(=O)N/N=C/c1ccc(O)cc1 | 87.1%
86 | COc1cc(/C=N/NC(=O)C2=NNC(=O)C2C)ccc1O (stereo not given) | 101%
87 | COc1cc(/C=N/NC(=O)c2nonc2C)ccc1O | 93.3%
88 | COc1cc(/C=N/NC(=O)Cc2nnc(NC(=O)c3ccccc3)s2)ccc1O | 97.2%
89 | CC(=O)Nc1ccc(S(=O)(=O)Nc2ccc(Nc3ccccc3)cc2)cc1 | 106%
90 | CCn1c(C)nc2cc(C(=O)N/N=C/c3ccc(O)cc3)ccc21 | 113%
91 | Cc1nn2cc(-c3ccc(N)cc3)nc2s1 | 101%
92 | COc1cc(/C(C)=N/NC(=O)Cc2c(C)[nH][nH]c2=O)ccc1O | 99.8%
93 | C=CCn1c(CNc2ccc(C)cc2)nnc1SCC(=O)N/N=C/c1ccc(O)cc1O | 89.8%
94 | CC(C)Cn1c(-c2ccc(Br)o2)n[nH]c1=S | 97.4%
95 | CCN(CC)CCNCC(=O)Nc1ccc(Oc2ccccc2)cc1 | 97.4%
96 | CCC(=O)c1ccccc1OCCN1CCN(CC)CC1 | 89.8%
97 | CN(C)c1ccc(Cc2ccc(N(C)C)cc2)cc1 | 95.3%
98 | O=C1c2c([N+](=O)[O-])cc([N+](=O)[O-])cc2S(=O)N1Cc1ccccc1 (stereo not given) | 106%
99 | COc1cc(/C=C/C(=O)OCC(=O)Nc2cccc(F)c2)ccc1O | 94.6%
100 | O=[S@]1Oc2ccccc2-c2ccccc21 | 107%

— PubChem BioAssay AID624300 (Southern Research Specialized Biocontainment Screening …, 2012)
